Bioassay records: PubChem BioAssay, National Center for Advancing Translational Sciences (NCATS)
Giardia kill – kills Giardia lamblia; Giardia lamblia trophozoite viability; activity change, % at 7.66 µM, hits read low; 340,000 tested, 0.15% active; in the data active = activity change below about -80%; inconclusive = between about -30% and that limit;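 also: parasites exposed to compound for two days anaerobically before the ATP read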
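Luminescent ATP signal served as the viability read-out, measured 15-30 min after adding ATP detection reagent to trophozoites that had been incubated with compounds for 48 hrs at 37 deg C anaerobically at 100 cells/well.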
HT1080-NT tox – kills 2HG-producing HT-1080-NT fibrosarcoma cells | HT-1080-NT fibrosarcoma viability, CellTiter-Glo ATP luminescence, 48 h | Potency, µM (top dose mostly 46.1 µM), most hits filed as cytotoxic | 360,000 tested, 1.6% active;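 also: NT is the 2HG producing partner of a matched IDH1 knockdown line; nearly all actives have a fitted effect of over 55% in size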
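Read-out is CellTiter-Glo luminescence after 10 minutes at room temperature, following 48 hours' compound treatment of HT-1080-NT cells (750 cells/well, RPMI, 5% FBS, 37 degrees C).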
HepG2 tox-1 – counter-screen for TGF-b inhibitors: cytotoxicity in HepG2 cells. Potency, µM (series often up to 46.1 µM), actives largely listed as cytotoxic. 410,000 tested, 0.76% active. HepG2 CAGA-GFP viability, ATP luminescence, 18 h
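HepG2 CAGA-GFP cells (1000/well, DMEM with 1% FBS) received compound, then TGF-beta at 500 pg/mL final, and were incubated 18 hours at 37 degrees C. Viability was read by CellTiter-Glo luminescence. Media-only wells were set as complete cell-killing and DMSO as no toxicity.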
IL1B secr inh – blocks inflammasome-driven IL-1 beta release | THP-1 LPS/ATP IL-1B secretion, AlphaLISA, 16 h; stronger effect = lower value | activity change, % at 57.5 µM | 360,000 tested, 4.7% active; in the data active = activity change below about -50%; inconclusive = mostly about -30% to -49%
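Secreted IL-1B measured by AlphaLISA bead assay after 16 h compound exposure of THP-1 cells; compounds (final up to 57.5 uM) added 1 h before LPS (250 ng/mL) and ATP (1.25 mM) stimulation; lower signal means less secretion.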
HT1080 IDH1KD tx – kills HT-1080 cells with IDH1 knockdown; 360,000 tested, 2% active; Potency, µM (top dose mostly 46.1 µM), most hits filed as cytotoxic; HT-1080 IDH1 knockdown viability, ATP luminescence, 48 h
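% activity derives from luminescence (CellTiter-Glo), normalised to DMSO and no-cell wells. HT-1080-IDH1KD cells, 750/well, had 48 h compound exposure at 37 °C.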
TGFb inhibitor – TGF-b pathway inhibition. 410,000 tested, 1.2% active. HepG2 CAGA-GFP TGF-b/SMAD3 reporter, GFP fluorescence, 18 h; TGF-beta stimulated, 500 pg/mL final. AID 588855. Potency, µM (series often up to 46.1 µM), hits mostly inhibitors; also: nearly all actives have a fitted effect of over 65% in size
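HEPG2 CAGA-GFP reporter cells (1000/well, DMEM with 1% FBS) received compounds, then recombinant TGF-beta at 500 pg/mL final for 18 hours at 37 degrees C. Per-cell GFP summed per well was normalised to unstimulated and stimulated DMSO controls before curve fitting.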
TGFb confirm – confirmation of TGF-b signaling inhibitors in HepG2 reporter cells; Potency, µM (highest dose often 46.1 µM), most hits filed as inhibitors; shares compounds with TGFb inhibitor; HepG2 CAGA-GFP TGF-b reporter, GFP fluorescence, 18 h; cells stimulated with TGF-beta, 500 pg/mL; 1,600 tested, 63% active; AID 720534; also: nearly all actives have a fitted effect of over 65% in size
HepG2 tox-2 – toxic to HepG2 cells in TGF-b counterscreen; shares compounds with TGFb inhibitor; HepG2 CAGA-GFP viability, ATP luminescence, 18 h; cells stimulated with TGF-beta, 500 pg/mL; Potency, µM (top dose mostly 46.1 µM), actives largely listed as inhibitors; 1,600 tested, 27% active; also: nearly all actives have a fitted effect of over 70% in size
CCL64 TGFb inh – TGF-b inhibition, CCL64 orthogonal assay | Potency, µM (series often up to 46.1 µM), usual class: inhibitors | 1,600 tested, 41% active | CCL64 CAGA-GFP reporter, TGF-b stimulated, GFP fluorescence, 18 h | shares compounds with TGFb inhibitor | AID 720536; also: nearly all actives have a fitted effect of over 65% in size
COP TGFb inh – blocks TGF-b signaling in HepG2 COP reporter. shares compounds with TGFb inhibitor. HepG2 COP-GFP TGF-b reporter, GFP fluorescence, 18 h; cells stimulated by added recombinant TGF-beta. Potency, µM (series often up to 46.1 µM), most hits filed as inhibitors. 1,600 tested, 3% active. AID 720537; also: nearly all actives have a fitted effect of over 70% in size
Numbers stand for hits; n = inactive; u = inconclusive; x = no result shown; [ ] = another dose, or the depositor's remark. Sampled rows, rich in hits. Any-hit rate of the full collection: about 6.5%. Unless noted, calls follow the shape of the dose curve; as a rule, active = well fitted curve in the direction sought with a large enough effect; inconclusive = small, poorly fitted or top-dose-only effect, or another doubt; inactive = no such curve, though single readings can be large; an effect the other way counts as inactive or inconclusive.

SMILES | Giardia kill | HT1080-NT tox | HepG2 tox-1 | IL1B secr inh | HT1080 IDH1KD tx | TGFb inhibitor | TGFb confirm | HepG2 tox-2 | CCL64 TGFb inh | COP TGFb inh
Cc1cc(C)cc(Oc2coc3cc(OC(=O)c4cccs4)ccc3c2=O)c1 | n | n | n | n | n | u | u | n | n | n
COc1cccc(Cl)c1NC(=O)N1CCN(c2cc(C)nc3ccccc23)CC1 | n | n | n | -71 | u | 13µM | n | u | u | n
O=C(CN1C(=O)CCS(=O)(=O)c2ccccc21)NCc1ccc2c(c1)OCO2 | n | n | n | n | n | n | x | x | x | x
O=C1SC(SCc2ccccc2Cl)=N/C1=C\c1ccc(C(=O)O)cc1 | n | n | n | n | n | n | x | x | x | x
CCCCCCC[C@@H](C/C=C/CCC(=O)N(C)C/C(=C/Cl)C/C(=C\C(=O)N1CC(OC)=CC1=O)OC)OC | u | 5.8µM | n | n | 9.2µM | 0.71µM | 0.73µM | u | 7.3µM | n
CCCN(CC(=O)Nc1ccccc1C)C(=O)c1ccc(OCc2c(C)noc2C)cc1 | n | n | n | n | n | n | x | x | x | x
COC(C(=O)C(O)C(C)O)C1Cc2cc3cc(OC4CC(OC5CC(O)C(O)C(C)O5)C(O)C(C)O4)c(C)c(O)c3c(O)c2C(=O)C1OC1CC(OC2CC(OC3CC(O)C(OC)C(C)O3)C(O)C(C)O2)C(O)C(C)O1 (stereo unspecified) | n | u | n | -89 | 0.01µM | 1µM | 0.37µM | 0.092µM | 1.6µM | n
Nc1nc(N)c2c(ccc3c2ccn3Cc2cccc([N+](=O)[O-])c2)n1 | x | 0.018µM | n | -109 | 0.15µM | 3.5µM | 4.6µM | 0.29µM | u | 13µM
OC(c1ccccc1)(c1nc(-c2cc(F)cc(F)c2)cs1)C(F)(F)F (stereo unspecified) | x | u | n | u | u | u | x | x | x | x
Cc1ccc(NC(=O)C2(c3ccc([N+](=O)[O-])cc3)CCCC2)cc1 | u | n | n | n | n | u | n | n | n | n
COCCNC(=S)N1CCc2cc(OC)c(OC)cc2C1COc1ccc(F)cc1 (stereo unspecified) | n | n | n | n | u | n | x | x | x | x
Cc1ccc(-n2c(SCC(=O)N3CC(=O)Nc4ccccc43)nc3ccccc3c2=O)cc1 | n | n | n | -74.4 | n | n | x | x | x | x
N#Cc1c(NC(=O)c2ccc([N+](=O)[O-])o2)sc2c1CCC2 | -94 | u | n | -94 | u | u | 12µM | 9.2µM | 15µM | n
O=C(NC(Nc1nc2ccc([N+](=O)[O-])cc2s1)(C(F)(F)F)C(F)(F)F)c1cccnc1 | n | 9.2µM | n | -70 | 13µM | 3.2µM | 4.1µM | 1.6µM | 5.8µM | n
O=[N+]([O-])c1ccc2c(c1)Cc1cc(F)ccc1-2 | n | u | n | n | n | n | x | x | x | x
CC12CCC(=O)N1C(C(=O)Nc1nc(-c3cc(F)ccc3F)cs1)CS2 (stereo unspecified) | n | n | n | n | n | n | x | x | x | x
O=C(CCCN1C(=O)/C(=C/c2cccs2)SC1=S)Nc1cccc(C(=O)O)c1 | n | n | n | n | n | n | x | x | x | x
COc1ccccc1N(Cc1ccccc1)S(=O)(=O)c1cccc(C(=O)Nc2ccc(C(C)=O)cc2)c1 | n | n | n | n | n | n | x | x | x | x
Cn1c(/C=C/c2ccc([N+](=O)[O-])o2)nc2ccccc2c1=O | u | u | n | -98 | u | 2.2µM | u | 6.5µM | 5.2µM | u
CCOC(=O)C1=C(C)NC(=O)CC1c1ccccc1 (stereo unspecified) | n | n | n | n | n | n | x | x | x | x
O=C(NC(Nc1nc2ccc([N+](=O)[O-])cc2s1)(C(F)(F)F)C(F)(F)F)c1ccccc1Cl | n | 3.3µM | n | -69 | 2.9µM | 0.45µM | 0.92µM | 1µM | 1.5µM | n
Cn1c(/C(C#N)=C(\O)c2ccc(Cl)s2)nc2ccccc21 | n | n | n | n | n | n | x | x | x | x
CN(CC(=O)N1CCN(Cc2ccccc2)CC1)C(=O)Cc1cccc2ccccc12 | n | n | n | n | n | 14µM | u | n | n | n
CC(C)(C)NC(=O)C(c1ccccc1)n1c(=O)c(-c2cc3ccccc3[nH]2)nc2ccccc21 (stereo unspecified) | x | u | x | n | u | x | x | x | x | x
OC1(c2ccc(Cl)cc2)CCN(Cc2cn[nH]c2-c2ccc(F)cc2)CC1 | n | 21µM | n | u | u | 4µM | u | u | 26µM | n
SMILES | Giardia kill | HT1080-NT tox | HepG2 tox-1 | IL1B secr inh | HT1080 IDH1KD tx | TGFb inhibitor | TGFb confirm | HepG2 tox-2 | CCL64 TGFb inh | COP TGFb inh
COc1cccc2cc(C(=O)N3CCc4ccccc4C3)c(=O)oc12 | n | n | n | n | n | n | x | x | x | x
O=C(C#Cc1ccccc1)Nc1cccc(F)c1 | n | u | n | -106.3 | 3.66µM | 3.98µM | 2.06µM | 6.51µM | 5.8µM | n
O=[N+]([O-])c1ccc(S(=O)(=O)c2ccccc2)nc1 | n | 5.8µM | 14µM | n | 5.8µM | 2.5µM | 4.1µM | 5.8µM | 3.3µM | 8.2µM
Cc1ccc2sc(N(CCCN(C)C)C(=O)CCS(=O)(=O)c3ccccc3)nc2c1C | n | u | 6.3µM | -93 | u | 5.6µM | u | u | 3.3µM | u
CC(C)OCCCNC1=C(Cl)C(=O)c2ccccc2C1=O | n | n | n | x | u | u | x | x | x | x
O=c1c2c3c(sc2nc(NCCO)n1CCc1ccccc1)CCCCC3 | n | n | n | n | u | u | x | x | x | x
COc1ccc(/C=C2/CCC(CN3CCOCC3)C2=O)cc1 (stereo unspecified) | n | u | 11µM | -103 | 6.5µM | 5µM | 4.6µM | 3.7µM | 4.6µM | 16µM
CC(C)NC(=O)Cc1ccc(Br)cc1 | n | n | n | n | n | n | x | x | x | x
Cc1ccn2c(=O)cc(COc3ccc(NC(=O)COc4ccc(Cl)cc4)cc3)nc2c1 | x | x | n | x | x | n | x | x | x | x
COc1ccc(C(=O)N/C(=C\c2ccc3c(c2)OCO3)C(=O)Nc2ccc(C(=O)O)cc2)cc1 | n | n | n | n | n | n | x | x | x | x
CC1CC(C)C(=O)C(C(CC2CC(=O)NC(=O)C2)OC(=O)CC(=O)c2ccccc2)C1 (stereo unspecified) | u | u | n | n | u | 2.2µM | 0.41µM | u | 2.6µM | n
CCOc1ccc(CCN2C(=S)N([C@@H](Cc3ccccc3)CN3CCC[C@@H]3CN3C(=S)NC[C@@H]3Cc3ccc(O)cc3)C[C@@H]2CC(C)C)cc1 | x | n | n | n | n | u | x | x | x | x
